sPLA2-III inh – Inhibits HGIII-sPLA2 liposome hydrolysis, primary screen; inhibition, % at 12.2 µM; Q9NZ20; QFRET BODIPY PC-A2 liposome hydrolysis, fluorescence; actives 0.56% (n = 370,000);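 active means inhibition above mean plus 3 SD of compounds lying within the high and low control bounds, cut at about 19% in these data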;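 further: 0% = median of test compound wells and 100% = no enzyme DMSO wells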
Target sequence (Q9NZ20 whole entry, looked up): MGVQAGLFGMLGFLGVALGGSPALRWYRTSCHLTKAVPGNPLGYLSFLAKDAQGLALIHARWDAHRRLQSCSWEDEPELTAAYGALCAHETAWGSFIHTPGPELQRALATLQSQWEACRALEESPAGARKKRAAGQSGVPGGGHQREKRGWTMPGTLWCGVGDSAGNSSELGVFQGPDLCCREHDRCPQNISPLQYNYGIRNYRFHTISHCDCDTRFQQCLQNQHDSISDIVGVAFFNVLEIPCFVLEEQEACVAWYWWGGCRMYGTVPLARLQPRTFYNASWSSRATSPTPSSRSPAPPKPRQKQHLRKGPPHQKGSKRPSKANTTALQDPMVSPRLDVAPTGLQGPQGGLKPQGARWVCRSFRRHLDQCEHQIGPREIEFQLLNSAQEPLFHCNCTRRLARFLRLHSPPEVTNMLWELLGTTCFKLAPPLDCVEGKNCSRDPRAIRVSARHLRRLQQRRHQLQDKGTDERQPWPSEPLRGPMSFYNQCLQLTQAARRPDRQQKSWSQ
DAGLB inhibitor – diacylglycerol lipase beta (human) inhibition. Q8NCG7. HEK293T DAGLB membrane lysate, EnzChek fluorogenic substrate. inhibition, % at 5.17 µM. actives 0.059% (n = 340,000). AID 504411; in the data active means inhibition above about 34%;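 further: 0% = enzyme with vehicle and 100% = wells lacking enzyme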
PLCg1 inh – PLC-gamma1 (human) inhibition, primary screen | actives 0.84% (n = 370,000) | AID 720700 | P19174 | purified PLC-gamma1, fluorogenic substrate, fluorescence | inhibition, % at 12.2 µM; in the data active means inhibition above about 9.5%
PLCb3 inh – PLC-beta3 (human) inhibition, primary screen; Purified PLC-beta3, fluorogenic substrate, fluorescence; actives 0.18% (n = 370,000); AID 720704; inhibition, % at 12.2 µM; Q01970;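 further: 0% = median of compound wells on plate and 100% = full blocker control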
PLCg1 ctr – PLC-gamma1 inhibition, counter-screen for PLC-beta3 hits; shares compounds with PLCg1 inh; purified PLC-gamma1, fluorogenic substrate, fluorescence; inhibition, % at 12.3 µM; actives 3.1% (n = 3,300); AID 743258; in the data active means inhibition above about 9.5%
PLCbeta3 conf – human PLC-beta3 inhibition, confirmation; inhibition, % at 12.3 µM; purified PLC-beta3, fluorogenic substrate fluorescence; AID 743261; shares compounds with PLCg1 inh; actives 1% (n = 3,300)
Starred values were filed as active, the others as inactive; x = no result given. In the library only some 1.5% were active in any assay of this set; here they are far more common. Unless noted, no stated cut-off is given here; in the data, active means inhibition above about 11%; inactive means the rest.

SMILES	sPLA2-III inh	DAGLB inhibitor	PLCg1 inh	PLCb3 inh	PLCg1 ctr	PLCbeta3 conf
Cc1c(C#N)c(NC(=O)c2cccc(Cl)c2)n(Cc2ccccc2)c1C	-9	2	9.9*	1	0	1
Cc1ccc(OCC(O)CN2CCN(c3ccccn3)CC2)c(C)c1 (stereo not drawn)	-2	-6	1	-4	x	x
Cn1cnnc1SCC(=O)n1c2ccccc2c2ccccc21	-11	-1	14*	8	-10	-6
Cc1ccc(NC(=O)CSc2nnc(C3CCCCC3)n2N)cc1F	-16	0	13*	3	-3	1
CC(NS(=O)(=O)c1ccc2c(c1)C(=O)c1cc(S(=O)(=O)NC(C)C(=O)O)ccc1-2)C(=O)O (stereo not drawn)	4	1	15*	-2	-8	-4
CCn1cnnc1SCC(=O)Nc1ccccc1C(=O)NC1CC1	0	0	11*	11*	-2	0
O=C(Nc1nc(C2C3CC4CC(C3)CC2C4)cs1)c1cc2cc([N+](=O)[O-])ccc2oc1=O (stereo not drawn)	3	3	14*	8	6	-1
CCN(CC)C(=O)c1nc[nH]c1C(=O)N(CC)CC	6	-1	14*	7	0	0
CN1C(=O)c2cc(NC(=O)Nc3ccccc3F)ccc2OC[C@H]2O[C@@H](CC(=O)NCc3ccc(-c4ccccc4)cc3)CC[C@@H]21	-31	x	12*	10	13*	12*
CCOc1ccc(CCNC(=O)Cc2ccccc2)cc1OCC	-6	x	1	0	x	x
O=C(NCCc1nc2ccccc2n1CCOc1cc(F)ccc1F)C1CCCCC1	-4	x	11*	11*	1	-17
COc1ccc(Cn2nnnc2C(C(C)C)N2CCN(c3ccccc3OC)CC2)cc1 (stereo not drawn)	9	-3	11*	6	1	3
CC(C)C(C)NC(=O)COC(=O)C1CCN(S(=O)(=O)c2ccc3c(c2)OCCO3)CC1 (stereo not drawn)	13	0	11*	-2	-6	-1
CCN(CC)c1ccc(/C=N/N(c2ccccc2)c2ccccc2)c(O)c1	4	-6	-9	-8	x	x
COc1ccc(C(=O)N2CCN(c3ccccc3OC)CC2)cc1	1	1	4	0	x	x
CN1CCC(N[C@@H](Cc2ccccc2)C(=O)NCC(c2ccccc2)c2ccccc2)(C(=O)NC2CCCCC2)CC1	-16	x	12*	9	-1	1
CCCc1n[nH]c2c1C(=O)CC(C)(C)C2	6	-1	11*	8	-3	-1
COc1ccc(OC)c(N=c2ssnc2Cl)c1	7	-4	-4	-5	x	x
CCC(=O)Nc1cc(C(=O)OCC(=O)c2ccccc2Cl)ccc1C	0	1	13*	-1	2	2
Nc1ccc(C(=O)C(=O)c2ccc(N)cc2)cc1	4	-3	9	-4	x	x
CCCCNC(=O)NCC1CCN(Cc2ccc(OC)cc2)CC1	4	x	0	1	x	x
COc1ccc(/C=N/NC(=O)C(=O)N2CCN(c3ccccc3OC)CC2)cc1	-10	1	12*	-1	-5	-2
COc1cccc(C2c3c(-c4ccccc4)n[nH]c3C(=O)N2c2ccc(C(=O)O)cc2)c1 (stereo not drawn)	-9	1	2	0	x	x
CN(C)C(=O)CCc1nc(-c2ccc(C(C)(C)C)cc2)no1	-5	-1	12*	5	-8	-1
Cc1ccc(C(C(=O)NCc2ccco2)N(CCc2ccccc2)C(=O)Cn2nnc3ccccc32)o1 (stereo not drawn)	-6	-1	4	11*	-4	-3
SMILES	sPLA2-III inh	DAGLB inhibitor	PLCg1 inh	PLCb3 inh	PLCg1 ctr	PLCbeta3 conf
Cc1ccc(-c2nnc(SCC(=O)NC3CCCC3)n2C)cc1	18	-2	11*	-10	-9	-2
CC(=O)c1cc(-c2ccc3[nH]ccc3c2)c(=O)n2c1CCC2	-7	x	-12	-16	x	x
Cc1ccc(-c2cc(-c3nnc(SCC(=O)NC4CCCCC4)n3N)[nH]n2)cc1	0	x	2	1	x	x
Cc1ccc(-c2cc(C(=O)NN=C/C=C/c3ccco3)[nH]n2)cc1C	6	x	0	-12	x	x
Cc1ccccc1Cn1cc(COC(=O)NCCc2ccccc2)nn1	-1	x	-3	-6	x	x
Cc1ccc(-n2nnnc2SCC(=O)c2c(N)n(CC(C)C)c(=O)n(C)c2=O)cc1	10	1	11*	3	-5	1
Cc1cnc(CNC(=O)c2ccc3sc([C@H]4C[C@H](O)[C@@H](CO)O4)nc3c2)cn1	4	x	10*	9	-3	-35
C=CCn1c(N2CCCC2)nc2c1c(=O)n(C)c(=O)n2C	4	2	9.7*	-1	3	2
CCCCNC(=O)O[C@H]1CC[C@@]23CCCN2C(=O)CCC[C@H]3[C@H]1CCC	16	x	8	3	x	x
COc1nc(Nc2ccc(O)cc2)nc(OC(C(F)(F)F)C(F)(F)F)n1	-11	-1	-1	4	x	x
CCN(CC)c1ccc(/C=N/NC(=O)c2ccco2)c(O)c1	-2	7	-85	-132	x	x
Cc1cccc(C(=O)NNC(=O)C2CCN(C(=O)OC(C)(C)C)CC2)c1	4	4	9.8*	2	-9	-4
Cc1nc([N+](=O)[O-])cn1CCCCN1C(=O)c2ccccc2C1=O	11	0	11*	1	0	-2
COCCn1c(C23CC4CC(CC(C4)C2)C3)n[nH]c1=S	7	4	0	0	x	x
CC(C)(C)c1ccc(C(=O)NNC(=O)c2ccc(Cl)cc2)cc1	-12	0	4	0	x	x
CCNC(=O)COC(=O)C1CCN(S(=O)(=O)c2ccc3c(c2)OCCO3)CC1	0	1	10*	-4	-4	-1
CC(C)NC(=O)N[C@@H]1C[C@@H]2O[C@H](CO)CC[C@@H]2O[C@@H]1CCc1ccc(-c2ccccc2F)cc1	-2	x	2	-1	x	x
COc1ccccc1CN1CCC(n2nccc2NC(=O)c2ccccc2Cl)CC1	-10	1	11*	1	-2	0
CC(C)(C)NC(=O)C(c1cccnc1)N(C(=O)c1cccs1)c1ccc(C(C)(C)C)cc1 (stereo not drawn)	12	x	3	0	x	x
CN(C)c1ccc(C(=O)OCc2ccccc2)cc1	12	-18	-14	-6	x	x
CCN1CCCCC(NC(=O)c2ccccc2C)C1=O (stereo not drawn)	6	x	3	6	x	x
CCCN1CCS(=O)(=O)N(Cc2cn(Cc3ccc(C)cc3)nn2)C(C(=O)OC)C1 (stereo not drawn)	10	x	0	1	x	x
O=C(CSc1nnc(-c2cccs2)n1Cc1ccco1)Nc1ccc(Oc2ccccc2)cc1	-17	x	-1	-2	x	x
CCCN(CC1CC1)S(=O)(=O)c1ccc(S(N)(=O)=O)cc1	16	-1	12*	-3	-4	-6
O=C(NC1CCCCN(Cc2cccc(Cl)c2)C1=O)c1cccc(F)c1 (stereo not drawn)	8	x	1	-5	x	x
COc1cccc(CNCc2ccccn2)c1OC	3	3	3	14*	-6	-4
